The source of these data is PubChem BioAssay (EPA / NIEHS).

Activity calls are given as the source filed them. The calls were made as follows: active = hit-call score of the fitted dose curve at least 0.9, where 1 is the maximum; inactive = score below 0.9.

The first assay can be described thus: CEETOX_H295R_OHPROG: CeeTox H295R High-throughput Steroidogenesis Assay for OH-Progesterone (OHPROG) (AID 2283435).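 As to AC50: human adrenal H295R cells primed 48 h with 10 µM forskolin.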 The settings on record: actives raise or lower the signal. In short, it runs like this: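 H295R adrenal cells prestimulated 48 h with 10 uM forskolin, then exposed 48 h to chemical (0.1% DMSO final). 17alpha-hydroxyprogesterone in medium quantified by HPLC-MS/MS; bidirectional fit versus DMSO, with MTT viability measured in the same wells.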
As for `CC=CC(=O)C1=C(C)C=CCC1(C)C`, the call was inactive.

On to `OCC=Cc1ccccc1`, for which the compound was called inactive.

Consider `OCCCO`, for which the result was inactive.

Turning to `c1ccc(OCCOc2ccccc2)cc1`, the AC50 (usually the concentration giving half of the maximal activity seen) was 36.9 µM (active).

In the case of `O=C(OCc1ccccc1)c1ccccc1O`, the AC50 was 50 µM (active).

Take `CC(=N[Si](C)(C)C)O[Si](C)(C)C`: the compound was called inactive.

Regarding `c1coc(CNc2ncnc3nc[nH]c23)c1`, the compound was classed as inactive.

Another assay is described as follows: CEETOX_H295R_ANDR: CeeTox H295R High-throughput Steroidogenesis Assay for Androstenedione (ANDR) (AID 2283436). The settings on record: actives raise or lower the signal. In short, it runs like this: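 Read-out is androstenedione secreted into medium, measured by tandem mass spectrometry after liquid-liquid extraction. Cells were H295R, dosed for 48 h per modified OECD 456; activity fitted in both directions relative to DMSO.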
As to `CC=CC(=O)C1=C(C)C=CCC1(C)C`, the call was inactive.

`OCCCO`: the outcome was inactive.

In the case of `CC(=N[Si](C)(C)C)O[Si](C)(C)C`, the outcome was inactive.

A short description of a further assay: CEETOX_H295R_CORTIC: CeeTox H295R High-throughput Steroidogenesis Assay for Corticosterone (CORTIC) (AID 2283437).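 Also: corticosterone secreted into medium quantified by mass spectrometry.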 The note with it: actives raise or lower the signal. In short, it runs like this: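 Corticosterone secreted into medium is measured by reverse-phase HPLC with tandem MS following liquid-liquid extraction. Cells are forskolin-stimulated (10 uM, 48 h) before 48 h test exposure; activity fitted in both directions against DMSO.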
In the case of `O=c1cc(-c2ccc(O)cc2)oc2cc(O)cc(O)c12`, the compound was called inactive.

For `CC=CC(=O)C1=C(C)C=CCC1(C)C`, the outcome was inactive.

Turning to `OCCCO`, the call was inactive.

On to `c1ccc(OCCOc2ccccc2)cc1`, for which the compound was classed as inactive.

In the case of `O=C(OCc1ccccc1)c1ccccc1O`, the call was inactive.

For `CC(=N[Si](C)(C)C)O[Si](C)(C)C`, the result was inactive.

As for `c1coc(CNc2ncnc3nc[nH]c23)c1`, the result was inactive.

A short description of another assay: CEETOX_H295R_CORTISOL: CeeTox H295R High-throughput Steroidogenesis Assay for Cortisol (AID 2283438).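 Also: cortisol secreted into medium quantified by LC-MS/MS.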 The note with it: actives raise or lower the signal. The method, boiled down:
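Forskolin-primed H295R cells (10 uM, 48 h) treated 48 h with test chemical in 0.1% DMSO. Cortisol in medium quantified by MTBE extraction and HPLC-MS/MS; bidirectional fit vs DMSO, MTT viability in same wells.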
With `O=c1cc(-c2ccc(O)cc2)oc2cc(O)cc(O)c12`, the compound was called inactive.

As to `CC=CC(=O)C1=C(C)C=CCC1(C)C`, the outcome was inactive.

On to `OCCCO`, for which the call was inactive.

Consider `c1ccc(OCCOc2ccccc2)cc1`, for which the outcome was inactive.

As for `O=C(OCc1ccccc1)c1ccccc1O`, the result was inactive.

As to `CC(=N[Si](C)(C)C)O[Si](C)(C)C`, the call was inactive.

A further assay in a line: CEETOX_H295R_DOC: CeeTox H295R High-throughput Steroidogenesis Assay for DOC (AID 2283439). The note with it: actives raise or lower the signal. In short, it runs like this:
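H295R cells prestimulated 48 h with 10 uM forskolin, then exposed 48 h to test chemical (0.1% DMSO final). Medium 11-deoxycorticosterone measured by HPLC-MS/MS after MTBE extraction; bidirectional fit vs DMSO, viability checked by MTT in same wells.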
With `O=c1cc(-c2ccc(O)cc2)oc2cc(O)cc(O)c12`, the half-maximal activity concentration (AC50) is 7.72 µM (active).

For the compound `CC=CC(=O)C1=C(C)C=CCC1(C)C`, the call was inactive.

As for `OCCCO`, the compound was classed as inactive.

Take `c1ccc(OCCOc2ccccc2)cc1`: the result was inactive.

Turning to `O=C(OCc1ccccc1)c1ccccc1O`, the compound was called inactive.

Regarding `CC(=N[Si](C)(C)C)O[Si](C)(C)C`, the compound was called inactive.

Regarding `c1coc(CNc2ncnc3nc[nH]c23)c1`, the compound was classed as inactive.

The nature of the next assay: CEETOX_H295R_ESTRADIOL: CeeTox H295R High-throughput Steroidogenesis Assay for Estradiol (AID 2283440).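 Also: estradiol secreted into medium quantified by LC-MS/MS after dansyl derivatisation.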 The settings on record: actives raise or lower the signal. In short, it runs like this: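 H295R, 48 h forskolin (10 uM) prestim → 48 h compound, 0.1% DMSO final. Estradiol in medium: MTBE extraction, dansyl chloride derivatization, LC-MS/MS. Fit bidirectional vs DMSO baseline; MTT viability in same wells.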
As to `OCC=Cc1ccccc1`, the compound was classed as inactive.

For `OCCCO`, the call was inactive.

On to `c1ccc(OCCOc2ccccc2)cc1`, for which the outcome was inactive.

Turning to `O=C(OCc1ccccc1)c1ccccc1O`, the call was inactive.

A further assay is described as follows: CEETOX_H295R_ESTRONE: CeeTox H295R High-throughput Steroidogenesis Assay for Estrone (AID 2283441).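 Also: estrone secreted into medium measured by LC-MS/MS after dansyl derivatization.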 The settings on record: actives raise or lower the signal. The method, boiled down:
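H295R cells prestimulated 48 h with 10 uM forskolin, then exposed 48 h to chemicals in 0.1% DMSO final; estrone in medium extracted with MTBE, dansyl-derivatized, quantified by HPLC-MS/MS; bidirectional fitting versus DMSO, viability by MTT.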
For the compound `OCC=Cc1ccccc1`, the outcome was inactive.

Regarding `OCCCO`, the compound was classed as inactive.

As for `c1ccc(OCCOc2ccccc2)cc1`, the compound was called inactive.

Turning to `O=C(OCc1ccccc1)c1ccccc1O`, the outcome was inactive.

A short description of a further assay: CEETOX_H295R_PROG: CeeTox H295R High-throughput Steroidogenesis Assay for Progesterone (PROG) (AID 2283442).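 As to AC50: human H295R adrenal cells primed with 10 µM forskolin before dosing.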 The note with it: actives raise or lower the signal. The method, boiled down:
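Progesterone read-out: HPLC-MS/MS on MTBE extracts of conditioned medium after 48 h chemical exposure of forskolin-primed (10 uM, 48 h) H295R cells. Gain or loss of signal was fitted relative to DMSO baseline.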
As for `CC=CC(=O)C1=C(C)C=CCC1(C)C`, the compound was classed as inactive.

Turning to `OCC=Cc1ccccc1`, the outcome was inactive.

As to `OCCCO`, the outcome was inactive.

On to `c1ccc(OCCOc2ccccc2)cc1`, for which the concentration at half-maximal activity (AC50) was 14.3 µM (active).

As for `O=C(OCc1ccccc1)c1ccccc1O`, the AC50 was 50 µM (active).

As to `CC(=N[Si](C)(C)C)O[Si](C)(C)C`, the outcome was inactive.

Take `c1coc(CNc2ncnc3nc[nH]c23)c1`: the compound was classed as inactive.
